LmPK inh – qHTS Assay for Inhibitors of Leishmania Mexicana Pyruvate Kinase (LmPK). Potency, µM (highest dose often 57.5 µM), usual class: inhibitors. AID 1721, 2009. actives 0.37% (n = 290,000). Q27686. purified LmPK, Kinase-Glo ATP luminescence, 1 h
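ATP generated from ADP (0.1 mM) and PEP (0.5 mM) by 0.1 nM LmPK over 1 h at room temperature (pH 7.2 imidazole buffer) was detected by coupled luciferase luminescence. Values were normalized to uninhibited and no-enzyme wells.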
RE007 growth inh – qHTS Assay for Inhibitors of the HIV-1 protein Vpr; Potency, µM (doses to about 92.2 µM), usual class: inhibitors; S. pombe RE007 Vpr strain, BacTiter-Glo ATP luminescence, 24 h; actives 0.21% (n = 360,000); active = well fitted falling curve with a large enough effect; inconclusive = small, poorly fitted or top-dose-only effect; inactive = no such curve, though single readings can be large or run the other way; also: nearly all actives have a fitted effect of over 50% in size
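Fission yeast RE007 carrying one integrated HIV-1 vpr copy, seeded at OD 0.01 in PMG+AL medium with 23 nL pinned compound. Grown 24 h at 30 degrees; viability read by BacTiter-Glo luminescence after 5 min.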
SARS PLpro yeast – qHTS of Yeast-based Assay for SARS-CoV PLP | actives 0.19% (n = 330,000) | S. cerevisiae expressing SARS-CoV PLpro, growth rescue | Potency, µM (titrated, usually from 32.9 µM), actives largely listed as activators; calls by dose curve; also: nearly all actives have a fitted effect of over 55% in size
FBPA Giardia inh – qHTS Assay for Inhibitors of Fructose-1,6-bisphosphate Aldolase from Giardia Lamblia. A8B2U2. purified Giardia FBPA. Potency, µM (titrated, usually from 59.6 µM), usual class: inhibitors. actives 0.71% (n = 290,000). AID 2451, 2010; also: nearly all actives have a fitted effect of over 55% in size
Target sequence (A8B2U2 whole entry, looked up): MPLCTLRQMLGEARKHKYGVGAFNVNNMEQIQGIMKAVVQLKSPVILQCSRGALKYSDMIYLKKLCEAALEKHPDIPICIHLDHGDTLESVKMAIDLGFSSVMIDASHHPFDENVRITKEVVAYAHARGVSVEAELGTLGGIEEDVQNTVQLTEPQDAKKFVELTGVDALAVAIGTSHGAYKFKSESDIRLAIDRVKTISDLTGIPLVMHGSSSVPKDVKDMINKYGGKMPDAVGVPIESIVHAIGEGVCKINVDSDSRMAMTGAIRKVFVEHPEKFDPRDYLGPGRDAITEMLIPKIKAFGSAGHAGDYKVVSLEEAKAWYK
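40 nM FBPA preincubated 10 min at RT with compound (up to 57.5 uM final), then substrate plus GAPDH/TPI/NAD/arsenate coupling and diaphorase/resazurin added. Fluorescence read after 20 min at RT, 525/598 nm.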
TbPYK inhibitor – qHTS of Trypanosoma Brucei Inhibitors; pyruvate kinase (Trypanosoma brucei), Q57TT1; TbPYK enzyme, Kinase-Glo Plus ATP luminescence, 45 min; Potency, µM (top dose mostly 76.8 µM), actives largely listed as inhibitors; actives 0.12% (n = 410,000); AID 624173, 2012; also: nearly all actives have a fitted effect of over 50% in size
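Luminescent Kinase-Glo Plus end-point after 45 min room-temperature reaction of T. brucei pyruvate kinase started with 130 uM ADP (final). Buffer TEA 50 mM pH 7.2 with KCl, MgCl2, BSA, Tween-20; titration-based qHTS with fitted concentration-effect curves.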
LmPK inh confirm – Confirmation Assay for Inhibitors of Leishmania Mexicana Pyruvate Kinase (LmPK). shares compounds with LmPK inh. purified LmPK, Kinase-Glo ATP luminescence, 1 h. Potency, µM (series often up to 57.5 µM), most hits filed as inhibitors. actives 40% (n = 150);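 active = compounds giving a full or partial concentration-response curve, as inhibitors or activators; inconclusive = weak, top-dose-only or unclear curve responses; inactive = no response at any tested dose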
A number is an active result; - = inactive; ? = inconclusive; . = not tested or not shown; [ ] = another dose, or the depositor's remark. Most compounds without a hit are left out; they make up all but 1.1% or so of the library. Unless noted, calls follow the shape of the dose curve; as a rule, active = well fitted curve in the direction sought with a large enough effect; inconclusive = small, poorly fitted or top-dose-only effect, or another doubt; inactive = no such curve, though single readings can be large; an effect the other way counts as inactive or inconclusive.

SMILES | LmPK inh | RE007 growth inh | SARS PLpro yeast | FBPA Giardia inh | TbPYK inhibitor | LmPK inh confirm
CN(Cc1ccon1)Cc1cn(C)nc1-c1cccc(Cl)c1 | 12.6µM | - | - | ? | - | -
Cc1ccc(C)c(-n2sc3ccc(F)cc3c2=O)c1 | . | ? | - | . | ? | .
CCOC(=O)c1cnn(Cc2ccc(C)cc2)c1N | - | - | - | - | - | .
CN(C)S(=O)(=O)c1cccc(NC(=O)COC(=O)/C=C/c2ccco2)c1 | - | - | - | - | - | .
CCc1ccccc1NC(=O)N(C)CCc1c(C)nn(C)c1C | . | . | . | . | - | .
COc1cc(NC(=O)c2ccc(-n3cnc4cccnc43)cc2)cc(OC)c1 | . | . | . | . | - | .
Cc1ccc(Cl)cc1N1CCN(C(=O)c2c(C)oc3ncnc(N4CCCCC4)c23)CC1 | . | . | . | . | - | .
O=C1c2ccccc2CN2C(=O)c3ccccc3CN12 | - | - | - | . | - | .
Cc1ccccc1OCC(=O)Nc1ccc(OCc2cc(=O)n3ccsc3n2)cc1 | . | . | . | . | - | .
CC(=O)c1ccc(NC(=O)c2cc3c(=O)oc4ccc(C)cc4c3s2)cc1 | . | . | . | . | - | .
Oc1c(C(c2ccccc2F)N2CCN(Cc3ccccc3)CC2)sc2nc(-c3ccco3)nn12 (stereo unspecified) | . | . | . | . | - | .
CCCNC(=O)c1cnn2c(C(F)F)cc(-c3ccccc3)nc12 | . | . | . | . | - | .
O=C(COC(=O)CCC(=O)c1ccc(F)cc1)Nc1ccc(F)cc1F | 2.2µM | - | - | - | - | -
CC(=O)Nc1ccc(C(=O)NNC(=O)CCc2ccccc2)cc1 | - | - | - | - | - | -
O=C(NCc1ccco1)c1ccc(Cl)c(S(=O)(=O)N2CCOCC2)c1 | - | - | - | - | - | .
Nc1nonc1-n1nnc(C(=O)N/N=C/c2cc(Br)ccc2O)c1CNc1ccccc1 | - | - | ? | . | - | .
Cc1ccc(C2C=C(c3ccc(Cl)cc3)Nc3nc(NC(=O)c4ccco4)nn32)cc1 (stereo unspecified) | . | . | . | . | - | .
Cc1ccc(S(=O)(=O)n2nc(-c3ccccc3)nc2NCc2ccc(Cl)cc2)cc1 | . | . | . | . | - | .
c1ccc(C2=NNC(=NC3CC3)SC2)cc1 | 4.5µM | ? | - | - | ? | 15µM
COC(=O)NC(CC(C)=O)c1cccc(F)c1 (stereo unspecified) | . | . | . | -[12.9 µM] | . | .
CC1CCN(S(=O)(=O)c2ccc3c(ccc(=O)n3CC(=O)NCc3ccccc3Cl)c2)CC1 | . | . | . | . | - | .
Cc1cccc(C(=O)NC2CCN(C(=S)NCc3ccco3)CC2)c1 | - | - | - | - | - | -
O=C1c2ccccc2C(=O)c2ccccc21 | . | . | . | - | - | .
Cn1c(-c2ccc(Br)cc2)cnc1NCc1cccnc1 | - | - | - | . | - | -
Cc1ccc(-c2nnc(N(C)C(=O)c3cccnc3)s2)cc1 | - | - | - | . | - | -
SMILES | LmPK inh | RE007 growth inh | SARS PLpro yeast | FBPA Giardia inh | TbPYK inhibitor | LmPK inh confirm
COc1ccc(NC(=O)CN(C)CC(=O)Nc2cccc(F)c2)cc1S(=O)(=O)N1CCCCC1 | . | - | . | . | - | .
N/C(=N\OC(=O)/C=C/c1ccccc1)c1ccc(Cl)cc1 | - | - | - | - | - | .
CC1CCN(S(=O)(=O)c2ccc3c(c2)oc(=O)n3CC(=O)NC(C)c2ccccc2)CC1 (stereo unspecified) | . | . | . | . | - | .
O=C(Nc1cc(F)ccc1F)c1ccc2c(c1)nnn2C1CCCC1 | . | . | . | . | - | .
O=C(CCCOc1ccc(Cl)cc1Cl)N/N=C/c1ccccc1 | - | . | - | ? | - | .
Cc1ccnc(N2C(=O)c3cccc4c([N+](=O)[O-])ccc(c34)C2=O)c1 | - | ? | - | - | - | .
Nc1ncnc2c1ncn2C1OC(COP(=O)(O)O)C(O)C1O (stereo unspecified) | 15.8µM | ? | - | - | - | 5.8µM
COc1ccc(OC)c(-n2c(-c3cccc(S(=O)(=O)N(C)C)c3)n[nH]c2=S)c1 | ? | - | - | - | - | .
Cn1cc(CN(Cc2ccccc2)C[C@@H]2CCC(=O)N2)c(-c2ccccc2F)n1 | - | - | - | - | - | -
CCN(Cc1ccncc1)Cc1cn(C)nc1-c1ccc(Oc2ccccc2)cc1 | - | - | - | - | - | -
CC1CCC(Nc2ncnc3onc(-c4ccc(Cl)cc4)c23)CC1 (stereo unspecified) | . | . | . | . | - | .
O=c1c2ccccc2cnn1-c1nc2ccccc2[nH]1 | 2.2µM | ? | - | - | 13µM | 3.3µM
O=c1c2ccccc2nc2c3ccccc3cnn12 | - | - | - | - | - | .
CCCN1CNC(=S)N(Cc2ccccc2)C1 | - | - | - | - | - | .
O=P(O)(O)C(Sc1ccc(Cl)cc1)P(=O)(O)O | . | . | . | . | - | .
c1ccc2nc(-c3nc4ccccc4[nH]3)ccc2c1 | 4.47µM | ? | - | - | ? | 9.19µM
CC(C)C(NC(=O)c1ccc2c(c1)OCO2)C(=O)N/N=C\c1ccco1 (stereo unspecified) | - | - | - | - | - | -
COc1ccc(OC)c(-n2c(-c3ccc(O)cc3O)n[nH]c2=S)c1 | 8.91µM | - | - | - | ? | .
O=C(Nc1cccc(O)c1)C(=O)Nc1ccccn1 | 7.94µM | ? | - | - | ? | 20.6µM
S=c1[nH]nc(COc2ccc(Cl)cc2)n1C1CCCCC1 | ? | - | - | - | ? | .
COc1ccc(-c2cc3nc(C)cc(N)n3n2)cc1 | 3.55µM | 15.8µM | - | - | 22.4µM | 5.8µM
CN1c2ccsc2/C(=N/Nc2ccccc2)CS1(=O)=O | - | 44.7µM | - | - | - | .
CC(=O)c1cc(C#N)c(Oc2ccc(F)cc2)nc1C | - | - | - | - | - | -
COc1ccc(C)cc1-n1c(-c2ccncc2)n[nH]c1=S | 10µM | - | - | - | 14.1µM | .
Cc1ccnc(N2C(=O)c3ccccc3C2=O)c1 | - | - | - | - | - | -
Cc1nn(CC(=O)NCc2ccccc2Cl)c(=O)c2cccn12 | . | . | . | . | - | .
Cc1ccc(C)c(/C(O)=C2/C(=O)C(=O)N(CCN3CCOCC3)C2c2ccco2)c1 (stereo unspecified) | - | - | - | - | - | -
O=C1C2C3C=CC(CC3)C2C(=O)N1/N=C/c1c(O)ccc2ccccc12 (stereo unspecified) | - | - | - | - | - | .
CCOC(=O)C(C(C)=O)c1c(Br)c(O)c(O)c2c(C(=O)c3ccc(C)cc3)coc12 (stereo unspecified) | 5.62µM | - | - | ? | - | -
